Laboratory results published in PubChem BioAssay (EPA / NIEHS).
Inconclusive results are not listed. The source made the active and inactive calls. Rule for the calls, unless noted: active = hit-call score of the fitted dose curve at least 0.9, where 1 is the maximum; inactive = score below 0.9.

How the values were obtained:
[1] = read-out: solute carrier (SLCO1B1), SLCO1B1 (gene 10599); assay: LTEA_HepaRG_SLCO1B1: Life Technologies and Expression Analysis (LTEA) Assay for solute carrier (SLCO1B1) using HepaRG (AID 2283530); details: mRNA level, 48 h; actives raise or lower the signal
Outline: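 SLCO1B1 transcript levels were quantified by TaqMan qRT-PCR using three housekeeping genes for normalization. This followed 48 h chemical exposure (100 uM top, half-log, 8 points, 0.5% DMSO) of HepaRG liver cells, with gain or loss fitted relative to DMSO.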

[2] = read-out: sulfotransferase 2A1 (SULT2A1), SULT2A1 (gene 6822); assay: LTEA_HepaRG_SULT2A1: Life Technologies and Expression Analysis (LTEA) Assay for sulfotransferase 2A1 (SULT2A1) using HepaRG (AID 2283531); details: mRNA level, 48 h; actives raise or lower the signal
Outline: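 Expression change of SULT2A1, by qRT-PCR with three housekeeping-gene normalization, was scored bidirectionally versus DMSO. Cells: differentiated HepaRG, dosed in duplicate for 48 h across 8 points, highest 100 µM, half-log dilution, 0.5% DMSO.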

[3] = read-out: Transforming Growth Factor (TGFA), TGFA (gene 7039); assay: LTEA_HepaRG_TGFA: Life Technologies and Expression Analysis (LTEA) Assay for Transforming Growth Factor (TGFA) using HepaRG (AID 2283532); details: mRNA level, 48 h; actives raise or lower the signal
Outline: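 Differentiated HepaRG cells exposed 48 hours in serum-free induction medium, 0.5% DMSO vehicle, 8-point half-log series from 100 uM, in duplicate. TGFA mRNA by TaqMan qRT-PCR, normalised to ACTB, GAPDH, POLR2A; bidirectional fit versus DMSO.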

[4] = read-out: Transforming Growth Factor (TGFB1), TGFB1 (gene 7040); assay: LTEA_HepaRG_TGFB1: Life Technologies and Expression Analysis (LTEA) Assay for Transforming Growth Factor (TGFB1) Transporter using HepaRG (AID 2283533); details: mRNA level, 48 h; actives raise or lower the signal
Outline: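 TGFB1 transcript measured by qRT-PCR with normalisation to three housekeeping genes (ACTB, GAPDH, POLR2A); human HepaRG line treated in duplicate for 48 hr with an 8-point series topping at 100 uM, 0.5% DMSO vehicle, bidirectionally fitted.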

TIMP1, TIMP1 (gene 7076) = assay: LTEA_HepaRG_TIMP1: Life Technologies and Expression Analysis (LTEA) Assay for TIMP1 using HepaRG (AID 2283534); details: mRNA level, 48 h; actives raise or lower the signal
Outline: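 Bidirectional change in TIMP1 transcript versus 0.5% DMSO, measured by TaqMan qRT-PCR with three housekeeping genes for normalization. HepaRG human liver cells dosed 48 h in duplicate, top concentration 100 uM with half-log dilutions.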

[5] = read-out: Tumor necrosis factor receptor 1 (TNFRSF1A), TNFRSF1A (gene 7132); assay: LTEA_HepaRG_TNFRSF1A: Life Technologies and Expression Analysis (LTEA) Assay for Tumor necrosis factor receptor 1 (TNFRSF1A) using HepaRG (AID 2283535); details: mRNA level, 48 h; actives raise or lower the signal
Outline: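 mRNA measured by qRT-PCR (TaqMan, Fluidigm arrays) against ACTB/GAPDH/POLR2A housekeepers after 48 h chemical exposure of HepaRG cells. Top concentration 100 uM, half-log 8-point series, duplicates; vehicle 0.5% DMSO, both fit directions.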

[6] = read-out: Thyroid Hormone Responsive (THRSP), THRSP (gene 7069); assay: LTEA_HepaRG_THRSP: Life Technologies and Expression Analysis (LTEA) Assay for Thyroid Hormone Responsive (THRSP) using HepaRG (AID 2283536); details: mRNA level, 48 h; actives raise or lower the signal
Outline: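 Differentiated HepaRG cells treated 48 h in serum-free induction medium with 8 half-log concentrations up to 100 uM (0.5% DMSO), duplicates. THRSP mRNA by TaqMan qRT-PCR normalised to ACTB, GAPDH, POLR2A; bidirectional fit versus DMSO.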

[7] = read-out: Cellular tumor antigen p53 (Homo sapiens) (UniProt P04637); assay: LTEA_HepaRG_TP53: Life Technologies and Expression Analysis (LTEA) Assay for Tumor Protein P53 (TP53) using HepaRG (AID 2283537); details: mRNA level, 48 h; actives raise or lower the signal
Outline: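 TP53 transcript measured by qRT-PCR, normalized to three housekeeping genes, after 48 h treatment of human HepaRG cultures with chemicals from 100 uM downward in half-log steps (0.5% DMSO vehicle, serum-free induction medium). Up- or down-regulation fitted against DMSO.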

[8] = read-out: UDP glucuronosyltransferase (UGT1A1), UGT1A1 (gene 54658); assay: LTEA_HepaRG_UGT1A1: Life Technologies and Expression Analysis (LTEA) Assay for UDP glucuronosyltransferase (UGT1A1) using HepaRG (AID 2283538); details: mRNA level, 48 h; actives raise or lower the signal
Outline: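 Human liver HepaRG cultures receive test chemical for 48 h, up to 100 uM in 0.5% DMSO, with phenobarbital induction controls. UGT1A1 mRNA is measured by qRT-PCR and normalized to ACTB, GAPDH and POLR2A.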

[9] = read-out: UDP glucuronosyltransferase (UGT1A6), UGT1A6 (gene 54578); assay: LTEA_HepaRG_UGT1A6: Life Technologies and Expression Analysis (LTEA) Assay for UDP glucuronosyltransferase (UGT1A6) using HepaRG (AID 2283539); details: mRNA level, 48 h; actives raise or lower the signal
Outline: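 Expression was quantified by TaqMan qRT-PCR on Fluidigm arrays with ACTB/GAPDH/POLR2A normalization and bidirectional fitting against 0.5% DMSO. HepaRG cells (~100,000/well) were treated in duplicate for 48 h at eight half-log concentrations up to 100 uM in serum-free induction medium.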

[10] = read-out: X-box binding protein 1 (XBP1), XBP1 (gene 7494); assay: LTEA_HepaRG_XBP1: Life Technologies and Expression Analysis (LTEA) Assay for X-box binding protein 1 (XBP1) using HepaRG (AID 2283540); details: mRNA level, 48 h; actives raise or lower the signal
Outline: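 XBP1 transcript by qRT-PCR (housekeeping-normalized: ACTB, GAPDH, POLR2A) after 48 h chemical treatment of HepaRG cells, 8-point half-log series topping at 100 uM, vehicle 0.5% DMSO. Gain and loss of signal fitted relative to DMSO.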

[11] = LTEA_HepaRG_LDH_cytotoxicity: Cytotoxicity Assessment in the Life Technologies and Expression Analysis (LTEA) Assay (AID 2283563; active = hit-call score of the fitted dose curve at least 0.9, where 1 is the maximum)
Outline: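 LDH release into culture medium read after 48 h chemical treatment of HepaRG cells. Duplicate wells, eight-point half-log series topping at 100 uM, 0.5% DMSO vehicle and baseline.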

[12] = Tanguay_ZF_120hpf_MORT_legacy: (Legacy) Oregon State University Tanguay Lab 120 Hour Post-fertilization zebrafish Assay for Mortality (AID 2283633; active = hit-call score of the fitted dose curve at least 0.9, where 1 is the maximum)
Outline: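 Static waterborne exposure from 6 to 120 hpf at 28C of single dechorionated wild-type (5D) embryos per well, 0.64% DMSO final. Death recorded present/absent by brightfield at 24 and 120 hpf.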

[13] = Tanguay_ZF_120hpf_YSE_legacy: (Legacy) Oregon State University Tanguay Lab 120 Hour Post-fertilization zebrafish Assay for Yolk Sac Edema (AID 2283634; active = hit-call score of the fitted dose curve at least 0.9, where 1 is the maximum)
Outline: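 Presence or absence of yolk sac edema was recorded at 120 hpf in surviving larvae. These were wild-type Tropical 5D embryos, chorion removed at 4 hpf, held in static exposure at 28C from 6 hpf with 0.64% DMSO vehicle.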

[14] = Tanguay_ZF_120hpf_EYE_legacy: (Legacy) Oregon State University Tanguay Lab 120 Hour Post-fertilization zebrafish Assay for Eye Malformation (AID 2283636; active = hit-call score of the fitted dose curve at least 0.9, where 1 is the maximum;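 note: binary presence or absence of eye malformation scored by brightfield in 120 hpf larvae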)
Outline: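 Dechorionated Tropical 5D zebrafish embryos, one per well from 6 hpf, static exposure to 120 hpf at 28C, 0.64% DMSO. Eye malformation scored present/absent by brightfield; dead embryos not scored.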

[15] = Tanguay_ZF_120hpf_SNOU_legacy: (Legacy) Oregon State University Tanguay Lab 120 Hour Post-fertilization zebrafish Assay for Snout Malformation (AID 2283637; active = hit-call score of the fitted dose curve at least 0.9, where 1 is the maximum)
Outline: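 Dechorionated tropical 5D wild-type zebrafish embryos exposed statically from 6 to 120 hpf at 28C, one per well, in 0.64% DMSO. Snout malformation scored as present/absent by brightfield at 120 hpf; dead embryos not scored.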

[16] = Tanguay_ZF_120hpf_JAW_legacy: (Legacy) Oregon State University Tanguay Lab 120 Hour Post-fertilization zebrafish Assay for Jaw Malformation (AID 2283638; active = hit-call score of the fitted dose curve at least 0.9, where 1 is the maximum)
Outline: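 Binary jaw-malformation call at 120 hpf by brightfield microscopy. Embryos (Tropical 5D strain, chorion removed at 4 hpf) were dosed statically at 6 hpf, one per well, at 28C with 0.64% DMSO. Embryos that died were not scored.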

[17] = Tanguay_ZF_120hpf_OTIC_legacy: (Legacy) Oregon State University Tanguay Lab 120 Hour Post-fertilization zebrafish Assay for Otic Vesicle Malformation (AID 2283639; active = hit-call score of the fitted dose curve at least 0.9, where 1 is the maximum)
Outline: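 Otic vesicle malformation is read as a yes/no morphology call at 120 hpf. Exposure is static at 28C with 0.64% (vol/vol) DMSO; embryos that die are excluded from non-mortality endpoints.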

[18] = Tanguay_ZF_120hpf_PE_legacy: (Legacy) Oregon State University Tanguay Lab 120 Hour Post-fertilization zebrafish Assay for Pericardial Edema (AID 2283640; active = hit-call score of the fitted dose curve at least 0.9, where 1 is the maximum)
Outline: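 Scoring was binary, by brightfield microscopy at 120 hpf, and skipped where mortality occurred. Wild-type embryos were kept under sealed, foil-covered static exposure at 28C in 0.64% (vol/vol) DMSO.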

[19] = Tanguay_ZF_120hpf_BRAI_legacy: (Legacy) Oregon State University Tanguay Lab 120 Hour Post-fertilization zebrafish Assay for Brain Malformation (AID 2283641; active = hit-call score of the fitted dose curve at least 0.9, where 1 is the maximum)
Outline: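 Binary brightfield scoring of brain malformation at 120 hpf in Tropical 5D larvae held under static exposure at 28C (0.64% v/v DMSO), non-mortality endpoints skipped if dead. Positive control: 5uM trimethyltin chloride; fit versus DMSO.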

Measured: outcome

Chain of Cellular tumor antigen p53 (Homo sapiens) (P04637 whole entry, looked up): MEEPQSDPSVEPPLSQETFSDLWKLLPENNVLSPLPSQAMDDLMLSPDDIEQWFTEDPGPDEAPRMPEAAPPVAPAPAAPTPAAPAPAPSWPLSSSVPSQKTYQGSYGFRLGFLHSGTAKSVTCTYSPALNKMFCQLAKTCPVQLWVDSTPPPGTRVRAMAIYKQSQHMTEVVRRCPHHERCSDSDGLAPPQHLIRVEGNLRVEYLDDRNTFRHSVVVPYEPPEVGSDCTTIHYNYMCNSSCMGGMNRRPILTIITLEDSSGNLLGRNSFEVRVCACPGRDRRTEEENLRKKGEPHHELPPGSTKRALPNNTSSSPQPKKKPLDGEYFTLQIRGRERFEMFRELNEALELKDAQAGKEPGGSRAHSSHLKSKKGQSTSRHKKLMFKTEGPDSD

CCC(C)=NO
inactive: all assays above
